The results in this text go back to PubChem BioAssay.

The subject of assay [1] is Wnt5a (protein binding on small-molecule microarray). Kind of assay: small molecules binding Wnt5a protein – biophysical, small-molecule microarray, 635/667 nm fluorescence, primary screen (AID 1142).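 Also: fluorescence read at 667 nm with signal to noise per printed feature.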 To be noted: 635 nm fluorescence, higher = more signal.
Assay [2] can be described thus: ATP-based viability of Huh7 replicon cells – cell-based, CellTiter-Glo luminescence, basal, 48 h, cytotoxicity control for HCV replication inhibitor project, primary screen (AID 1143).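 Also: Huh7 hepatoma cells carrying a hepatitis C replication reporter with no stimulus; test concentration not given here.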 To be noted: higher = more signal, called active from +8 up or from −8 down. (In general: In antiviral work, replicon cells carry a viral genome segment that copies itself.)
A short description of assay [3]: Pseudomonas biofilm growth suppression – PAO1 strain, BacTiter-Glo luminescence, LB-PBS, primary screen (AID 1144). Particulars: P. aeruginosa PAO1 biofilm, 12 h, higher = more signal.
Assay [4] in a line: basal CRE-LacZ reporter activity in PC12 – cell-based, unstimulated, primary screen (AID 1145). Particulars: no forskolin, luminescence, 4.5 h, higher = more signal, called active from +8 up or from −8 down.
Assay [5] is described as follows: forskolin-driven CRE-LacZ activity in PC12 – cell-based, CRE-LacZ reporter, forskolin-stimulated, primary screen (AID 1146).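 Also: PC12 cells with 6xCRE LacZ reporter stimulated by forskolin 10 µM; beta-galactosidase reporter signal reflecting CREB driven transcription.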 To be noted: luminescence, 4.5 h, higher = more signal, called active from +8 up or from −8 down.
For assay [6], the target named is Streptavidin (Streptomyces avidinii) (UniProt P22629). Kind of assay: compounds binding control protein streptavidin – biophysical, small-molecule microarray, 635/667 nm fluorescence, artefact control for SMM compound annotation, primary screen (AID 1147).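 Also: signal reflects streptavidin binding to arrayed compounds as a control protein.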 To be noted: higher = more signal.
Assay [7] is described as follows: probe aInhba binding on compound microarray – biochemical, small-molecule microarray, 635/667 nm fluorescence, primary screen (AID 1148).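 Also: score merges 667nm spot fluorescence with signal-to-noise for antibody binding to printed compounds.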 Particulars: higher = more signal.
Assay [8] deals with Torsin-1A (Homo sapiens) (UniProt O14656). Kind of assay: TOR1A wild-type binding on microarray – cell lysate, small-molecule microarray, lysate, 635/667 nm, primary screen (AID 1149). Particulars: COS7 hTOR1A-WT lysate, 635 nm fluorescence, higher = more signal.
Assay [9] has the same target. Briefly: torsin A mutant lysate binding on microarrays – cell lysate, small-molecule microarray, COS7 lysate, 635/667 nm fluorescence, primary screen (AID 1150).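 Also: score pools 667 nm emission and signal to noise measuring lysate protein binding.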 To be noted: COS7 hTOR1A mutant lysate, 635 nm fluorescence, higher = more signal.
Assay [10] deals with Sonic hedgehog protein (Shh). Kind of assay: Sonic hedgehog microarray binding compounds – biochemical, small-molecule microarray, 635/667 nm fluorescence, primary screen (AID 1151).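 Also: Shh protein binding to compounds spotted on small-molecule microarray slides; score combines spot fluorescence intensity with signal-to-noise across triplicate slides.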 To be noted: 635 nm fluorescence, higher = more signal.

Activity calls are given as the source filed them. Unless noted, no rule for the calls is given here.

Torsin-1A (Homo sapiens), sequence (O14656 whole entry, looked up): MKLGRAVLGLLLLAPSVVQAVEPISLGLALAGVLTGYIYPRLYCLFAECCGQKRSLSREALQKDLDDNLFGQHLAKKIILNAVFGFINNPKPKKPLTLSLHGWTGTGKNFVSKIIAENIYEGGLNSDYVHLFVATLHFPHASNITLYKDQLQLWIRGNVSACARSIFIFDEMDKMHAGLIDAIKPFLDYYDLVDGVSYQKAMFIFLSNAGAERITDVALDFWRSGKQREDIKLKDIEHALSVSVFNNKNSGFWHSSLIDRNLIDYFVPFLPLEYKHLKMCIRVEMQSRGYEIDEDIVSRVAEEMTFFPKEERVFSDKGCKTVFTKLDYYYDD
Streptavidin (Streptomyces avidinii), sequence (P22629 whole entry, looked up): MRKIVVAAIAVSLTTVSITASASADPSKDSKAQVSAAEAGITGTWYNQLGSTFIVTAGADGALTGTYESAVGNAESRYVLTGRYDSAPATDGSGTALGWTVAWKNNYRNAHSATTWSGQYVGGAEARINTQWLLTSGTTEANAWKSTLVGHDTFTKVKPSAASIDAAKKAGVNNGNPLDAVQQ

Turning to `COC(=O)C1=CC(CCCO)=CC(C2CC2)N(Cc2sc3ccccc3c2Cl)C=C1C(=O)OC` (stereo not given), the composite z-score in assay [1] was 0.351; in assay [6], 2.17; in assay [7], 0.19; in assay [8] it was 0.688; in [9], 0.806; in [10] it was -0.112. Also, the z-score in [2] is -3.83 (inactive); in assay [3] it was 0.989 (inactive); in assay [4], -0.464 (inactive); in assay [5] it was 0.106 (inactive).
`O=C1O[C@H](c2ccccc2)[C@H](c2ccccc2)N2[C@H]1[C@@H](C(=O)Nc1nc3ccccc3s1)[C@]1(C(=O)Nc3ccccc31)[C@H]2c1ccc(O)cc1`: the composite z-score in assay [1] is 0.0365; in assay [6] it was 1.2; in assay [7], -0.0736; in assay [8], -0.0245; in [9], 0.414; in assay [10] it was 1.51. For the same compound, the z-score in [2] is -1.69 (inactive); in assay [3], -0.363 (inactive); in assay [4], 0.478 (inactive); in assay [5], 0.757 (inactive).
Consider `COc1ccc([Si](C)(C)[C@H]2[C@H](CC(=O)N(CCO)Cc3ccccc3)O[C@@]3(C(=O)N(Cc4cccc(N5CCC5=O)c4)c4ccccc43)[C@@H]2C)cc1`, for which the composite z-score is 0.526 in assay [1]; 0.0587 in [6]; -0.0221 in [7]; 0.795 in [8]; 0.278 in [9]; 2.05 in [10]. The z-score in assay [2] is -6.85 (inactive); in assay [3] it was -0.216 (inactive); in [4], 0.469 (inactive); in assay [5], -0.854 (inactive).
Take `O=C(CS)NCCCCCCNC(=O)[C@@H]1C[C@@H]2C(=O)N3CCC[C@H]3C(=O)N2[C@@H]1c1ccc(O)cc1`: the composite z-score in [1] was 0.133; in assay [6], -0.974; in assay [7], -0.129; in assay [8] it was 0.971; in [9] it was 1.1; in [10], 0.881. The z-score is 0.589 (inactive) in [2], 0.178 (inactive) in assay [3], -0.39 (inactive) in [4] and -0.972 (inactive) in [5].
`COC(=O)c1ccc(OC)c(/C=C\CC(OC(C)=O)c2ccccc2)c1` (stereo not given): the composite z-score in [1] was -0.136; in [6] it was 3.16; in [7], -0.179; in assay [8], -0.0525; in assay [9] it was -0.165; in assay [10], 0.539. Further, the z-score is -1.38 (inactive) in [2], 0.623 (inactive) in assay [3], 0.479 (inactive) in assay [4] and -0.0792 (inactive) in [5].
As for `C=CCC(OC(C)=O)[C@@H]1[C@@H](N(Cc2cccc3ccccc23)C(=O)c2cccc3ccccc23)c2cc(OCCCO)ccc2N1C(=O)c1ccc2ccccc2n1` (stereo not given in full), the composite z-score in assay [1] is -0.0721; in assay [6], 0.193; in assay [7], -0.0791; in [8] it was -0.309; in assay [9], -0.297; in assay [10], 0.832. The z-score in [2] was -1.66 (inactive); in assay [3], 0.603 (inactive); in assay [4], 0.265 (inactive); in [5], 0.446 (inactive).
`C=C(COC)C(=O)CC[C@@H](OC(=O)c1cccnc1)c1ccc(CO)o1`: the composite z-score in assay [1] is 0.345; in assay [6], -0.022; in [7], -0.0675; in assay [8], 0.247; in [9] it was -0.332; in assay [10], 1.6. The z-score in assay [2] was -0.336 (inactive); in assay [3], -0.0359 (inactive); in [4], 0.611 (inactive); in [5], 0.114 (inactive).
As to `NCCCCCNC(=O)[C@H]1C[C@H]2C(=O)NCC(=O)N2[C@H]1c1cccc(OCCO)c1`, the composite z-score in assay [1] was 0.584; in [6], 0.579; in assay [7] it was -0.144; in assay [8] it was 0.483; in [9] it was 0.727; in [10], 2.01. Also, the z-score in assay [2] is 0.241 (inactive); in assay [3], -0.147 (inactive); in assay [4], -1.08 (inactive); in assay [5] it was 0.0161 (inactive).
On to `CCCC[C@@H]1C[C@H]1[C@@H](NC(=O)c1ccc(-c2ccccc2)cc1)c1ccc(-c2ccccc2)cc1`, for which the composite z-score in assay [1] is 0.198; in assay [6] it was 0.305; in [7], 0.0111; in assay [8] it was 0.0287; in [9], -0.0963; in [10], 2.02. Moreover, the z-score is -2.94 (inactive) in [2], 0.0911 (inactive) in assay [3], 0.394 (inactive) in assay [4] and 1.7 (inactive) in assay [5].
Regarding `COC(=O)C[C@H]1O[C@]2(C(=O)N(Cc3ccccc3)c3ccc(NC(C)=O)cc32)[C@@H](C)[C@@H]1[Si](C)(C)c1ccc(OC)cc1`, the composite z-score in assay [1] is 0.0998; in assay [6] it was 0.174; in assay [7], -0.251; in [8] it was -0.0471; in assay [9] it was 0.033; in assay [10], 0.978. The z-score in assay [2] is -0.796 (inactive); in [3], 0.695 (inactive); in assay [4], 1.84 (inactive); in assay [5], -0.792 (inactive).
Turning to `C#CCN(C(/C=C/c1ccccc1)CO)C(C(=O)O)c1ccccc1` (stereo not given), the composite z-score in [1] was 0.0265; in assay [6] it was 0.18; in assay [7], 0.0391; in assay [8], -0.407; in assay [9], -0.959; in [10], -0.514. Moreover, the z-score is -3.59 (inactive) in assay [2], 1.13 (inactive) in assay [3], -0.0487 (inactive) in assay [4] and -0.53 (inactive) in [5].
For `CC=CC(O)C1C=CC2C(=O)N(c3ccccc3)C(=O)C2N1Nc1ccc(C(C)C)cc1` (stereo not given), the composite z-score in [1] was 0.288; in assay [6] it was 1.24; in [7], 0.143; in [8], -0.173; in assay [9] it was 0.55; in [10], -0.0469. The z-score in [2] was 0.0547 (inactive); in assay [3], -0.302 (inactive); in assay [4] it was 0.0501 (inactive); in [5], 0.133 (inactive).
Consider `O=C1O[C@@H](c2ccccc2)[C@@H](c2ccccc2)N2[C@@H](c3ccc(OCCO)cc3)[C@]3(C(=O)Nc4ccc(C#CC5=CCCCC5)cc43)[C@@H](C(=O)O)[C@H]12`, for which the composite z-score in [1] was found to be 0.411; in [6], 1.22; in assay [7], 0.0895; in assay [8] it was 0.0714; in assay [9], 0.97; in assay [10], 0.658. Besides, the z-score in [2] is -2.22 (inactive); in assay [3] it was -0.761 (inactive); in assay [4] it was -0.348 (inactive); in [5], 7.68 (inactive).
On to `COCCCNC(=O)[C@@]1(c2ccc([N+](=O)[O-])cc2)CC(=O)N(CC23CC4CC(CC(C4)C2)C3)[C@@H]1c1ccc(CO)cc1`, for which the composite z-score is 0.459 in assay [1]; 0.0765 in assay [6]; -0.0018 in assay [7]; 1.02 in assay [8]; 0.894 in assay [9]; 2.13 in assay [10]. Also, the z-score in assay [2] is -4.39 (inactive); in assay [3], -1.51 (inactive); in assay [4], -0.179 (inactive); in assay [5], -0.284 (inactive).
